# Source: PubChem BioAssay
# Active and inactive are the calls of the source. Unless noted, how the calls were made is not given here.
# Tests used:
# [1] = system: Wnt5a (protein binding on small-molecule microarray); test: Wnt5a binders on small-molecule microarray, primary screen, biophysical, 635/667 nm fluorescence (AID 1142); details: 635 nm fluorescence, higher = more signal;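 further: fluorescence read at 667 nm with signal to noise per printed feature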
# [2] = cell viability in Huh7 cells, primary screen, cytotoxicity control for HCV replication inhibitor project, CellTiter-Glo luminescence, basal, 48 h (AID 1143); details: Huh7 HCV replicon, higher = more signal, called active from +8 up or from −8 down;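 further: Huh7 hepatoma cells carrying a hepatitis C replication reporter with no stimulus; test concentration not given here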
# [3] = P. aeruginosa biofilm formation inhibitors, primary screen, PAO1 strain, BacTiter-Glo luminescence, LB-PBS (AID 1144); details: 12 h, higher = more signal
# [4] = CREB reporter modulators without forskolin, primary screen, cell-based, PC12, CRE-LacZ reporter, unstimulated (AID 1145); details: no forskolin, luminescence, 4.5 h, higher = more signal, called active from +8 up or from −8 down
# [5] = CREB reporter modulators under forskolin, primary screen, cell-based, PC12, CRE-LacZ reporter, forskolin-stimulated (AID 1146); details: luminescence, 4.5 h, higher = more signal, called active from +8 up or from −8 down;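 further: PC12 cells with 6xCRE LacZ reporter stimulated by forskolin 10 µM; beta-galactosidase reporter signal reflecting CREB driven transcription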
# [6] = target: Streptavidin (Streptomyces avidinii) (UniProt P22629); test: streptavidin binders on small-molecule microarray, primary screen, artefact control for SMM compound annotation, biophysical, 635/667 nm fluorescence (AID 1147); details: streptavidin binding, higher = more signal;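 further: signal reflects streptavidin binding to arrayed compounds as a control protein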
# Streptavidin (Streptomyces avidinii), sequence (P22629 whole entry, looked up): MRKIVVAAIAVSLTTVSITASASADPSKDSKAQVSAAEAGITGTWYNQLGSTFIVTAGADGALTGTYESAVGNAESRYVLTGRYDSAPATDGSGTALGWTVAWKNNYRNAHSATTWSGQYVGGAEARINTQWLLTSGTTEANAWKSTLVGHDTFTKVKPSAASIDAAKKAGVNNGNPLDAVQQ
# [7] = small-molecule binders of probe aInhba, primary screen, biochemical, small-molecule microarray, 635/667 nm fluorescence (AID 1148); details: higher = more signal;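 further: score merges 667nm spot fluorescence with signal-to-noise for antibody binding to printed compounds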
# Torsin-1A (Homo sapiens) [8] = target: Torsin-1A (Homo sapiens) (UniProt O14656); test: torsin A binders from cell lysate, primary screen, small-molecule microarray, wild-type, 635/667 nm (AID 1149); details: COS7 hTOR1A-WT lysate, 635 nm fluorescence, higher = more signal
# Torsin-1A (Homo sapiens), sequence (O14656 whole entry, looked up): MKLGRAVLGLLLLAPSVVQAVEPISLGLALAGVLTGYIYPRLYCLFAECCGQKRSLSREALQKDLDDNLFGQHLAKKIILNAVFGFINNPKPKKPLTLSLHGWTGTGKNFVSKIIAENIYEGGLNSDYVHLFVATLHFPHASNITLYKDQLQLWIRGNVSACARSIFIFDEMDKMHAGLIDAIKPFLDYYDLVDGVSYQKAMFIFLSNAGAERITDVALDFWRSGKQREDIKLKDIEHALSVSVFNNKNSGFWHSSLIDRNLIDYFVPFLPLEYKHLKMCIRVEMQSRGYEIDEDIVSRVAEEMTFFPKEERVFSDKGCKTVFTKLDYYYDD
# Torsin-1A (Homo sapiens) [9] = target: Torsin-1A (Homo sapiens) (UniProt O14656); test: small-molecule binders of mutant TOR1A in lysate, primary screen, cell lysate, small-molecule microarray, COS7 lysate, 635/667 nm fluorescence (AID 1150); details: COS7 hTOR1A mutant lysate, 635 nm fluorescence, higher = more signal;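 further: score pools 667 nm emission and signal to noise measuring lysate protein binding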
# [10] = system: Sonic hedgehog protein (Shh); test: small-molecule binders of Shh protein, primary screen, biochemical, small-molecule microarray, 635/667 nm fluorescence (AID 1151); details: small-molecule microarray binding, 635 nm fluorescence; higher = more signal;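 further: Shh protein binding to compounds spotted on small-molecule microarray slides; score combines spot fluorescence intensity with signal-to-noise across triplicate slides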
# [11] = E. coli DRC41 culture turbidity changes, primary screen, E. coli filamentation inducer project, strain DRC41, OD650, 48 h (AID 1152);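 further: E. coli MC1000 strain DRC41 lacking acrAB efflux pump and sulA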; details: E. coli DRC41 (acrAB sulA), higher = more signal, called active from +8 up or from −8 down
# [12] = small-molecule binders of probe aLefty1, primary screen, biochemical, small-molecule microarray, 635/667 nm fluorescence (AID 1153); details: higher = more signal;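 further: score merges spot fluorescence with signal-to-noise ratio from the scanned slide images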
# [13] = PSAC antagonists in infected red cells, primary screen, cell-based, P. falciparum Indochina, OD700, 1 h (AID 1154); details: P. falciparum Indochina infected RBC osmotic lysis, higher = more signal, called active from +8 up or from −8 down
# [14] = PSAC antagonists in infected red cells, primary screen, cell-based, P. falciparum Indochina, OD700, 2 h (AID 1155);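 further: lysis reports solute entry through the parasite surface anion channel PSAC; channel blockers reduce lysis of infected cells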; details: P. falciparum Indochina infected erythrocytes, osmotic lysis OD700; higher = more signal, called active from +8 up or from −8 down
# [15] = osmotic lysis modulators in infected erythrocytes, primary screen, PSAC antagonist project, cell-based, P. falciparum Indochina, OD700, 3 h (AID 1156); details: higher = more signal, called active from +8 up or from −8 down
# [16] = PSAC antagonists in infected red cells, primary screen, cell-based, P. falciparum Indochina, OD700, 18 h (AID 1157); details: P. falciparum Indochina infected erythrocytes, osmotic lysis OD700, 18 h; higher = more signal, called active from +8 up or from −8 down
# [17] = modulators of S6 phosphorylation in cells, primary screen, cell-based, A549, cytoblot, luminescence, serum-stimulated (AID 1158); details: A549 phospho-S6 cytoblot, 5 h, higher = more signal;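 further: serum-stimulated A549 lung adenocarcinoma cells; signal is phosphorylated S6 detected by cytoblot immunostaining with HRP secondary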
# [18] = target: NADPH oxidase 2 (Homo sapiens) (UniProt P04839); test: NOX2-dependent H2O2 signal modulators, primary screen, NOX inhibitor project, cell-based, HEK293-NOX2, PMA-stimulated, Amplex Red fluorescence (AID 1159); details: 45 min, higher = more signal, called active from +8 up or from −8 down; further: test concentration not given here
# NADPH oxidase 2 (Homo sapiens), sequence (P04839 whole entry, looked up): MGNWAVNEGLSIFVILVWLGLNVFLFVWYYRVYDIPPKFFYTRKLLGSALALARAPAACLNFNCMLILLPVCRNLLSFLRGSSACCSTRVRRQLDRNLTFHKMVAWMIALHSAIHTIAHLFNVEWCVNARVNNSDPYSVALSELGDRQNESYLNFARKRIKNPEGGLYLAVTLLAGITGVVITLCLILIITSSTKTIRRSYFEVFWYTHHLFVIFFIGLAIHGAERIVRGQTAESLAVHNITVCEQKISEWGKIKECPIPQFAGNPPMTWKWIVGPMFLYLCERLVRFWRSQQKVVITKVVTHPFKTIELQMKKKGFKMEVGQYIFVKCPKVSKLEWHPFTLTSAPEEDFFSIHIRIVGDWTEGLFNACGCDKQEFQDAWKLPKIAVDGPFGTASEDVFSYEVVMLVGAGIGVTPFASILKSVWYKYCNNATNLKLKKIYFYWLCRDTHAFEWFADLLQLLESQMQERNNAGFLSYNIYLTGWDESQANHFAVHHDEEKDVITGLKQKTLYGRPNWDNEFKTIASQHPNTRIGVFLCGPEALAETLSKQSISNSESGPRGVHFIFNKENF
# [19] = target: NADPH oxidase 4 (Homo sapiens) (UniProt Q9NPH5); test: NOX4-dependent H2O2 signal modulators, primary screen, NOX inhibitor project, cell-based, HEK293-NOX4, tetracycline-induced, Amplex Red fluorescence (AID 1160); details: 45 min, higher = more signal, called active from +8 up or from −8 down
# NADPH oxidase 4 (Homo sapiens), sequence (Q9NPH5 whole entry, looked up): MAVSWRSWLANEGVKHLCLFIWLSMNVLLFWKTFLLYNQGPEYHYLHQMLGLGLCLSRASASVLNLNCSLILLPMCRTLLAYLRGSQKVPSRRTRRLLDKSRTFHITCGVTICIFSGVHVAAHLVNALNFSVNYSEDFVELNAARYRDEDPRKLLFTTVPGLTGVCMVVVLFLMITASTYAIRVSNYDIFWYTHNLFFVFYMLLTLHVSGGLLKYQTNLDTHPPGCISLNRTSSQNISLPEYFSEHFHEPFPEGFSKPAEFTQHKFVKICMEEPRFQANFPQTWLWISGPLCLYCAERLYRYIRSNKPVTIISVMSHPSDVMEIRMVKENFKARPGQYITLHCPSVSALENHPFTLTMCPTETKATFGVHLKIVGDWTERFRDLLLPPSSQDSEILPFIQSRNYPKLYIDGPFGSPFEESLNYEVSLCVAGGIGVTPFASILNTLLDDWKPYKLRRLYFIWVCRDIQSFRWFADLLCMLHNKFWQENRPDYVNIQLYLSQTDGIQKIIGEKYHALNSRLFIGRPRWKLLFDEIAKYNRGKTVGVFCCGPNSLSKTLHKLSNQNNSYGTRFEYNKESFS
# [20] = target: NADPH oxidase 5 (Homo sapiens) (UniProt Q96PH1); test: NOX5-dependent H2O2 signal modulators, primary screen, NOX inhibitor project, cell-based, HEK293-NOX5, Amplex Red fluorescence (AID 1161); details: HEK293-NOX5, ionomycin, 45 min, higher = more signal
# NADPH oxidase 5 (Homo sapiens), sequence (Q96PH1 whole entry, looked up): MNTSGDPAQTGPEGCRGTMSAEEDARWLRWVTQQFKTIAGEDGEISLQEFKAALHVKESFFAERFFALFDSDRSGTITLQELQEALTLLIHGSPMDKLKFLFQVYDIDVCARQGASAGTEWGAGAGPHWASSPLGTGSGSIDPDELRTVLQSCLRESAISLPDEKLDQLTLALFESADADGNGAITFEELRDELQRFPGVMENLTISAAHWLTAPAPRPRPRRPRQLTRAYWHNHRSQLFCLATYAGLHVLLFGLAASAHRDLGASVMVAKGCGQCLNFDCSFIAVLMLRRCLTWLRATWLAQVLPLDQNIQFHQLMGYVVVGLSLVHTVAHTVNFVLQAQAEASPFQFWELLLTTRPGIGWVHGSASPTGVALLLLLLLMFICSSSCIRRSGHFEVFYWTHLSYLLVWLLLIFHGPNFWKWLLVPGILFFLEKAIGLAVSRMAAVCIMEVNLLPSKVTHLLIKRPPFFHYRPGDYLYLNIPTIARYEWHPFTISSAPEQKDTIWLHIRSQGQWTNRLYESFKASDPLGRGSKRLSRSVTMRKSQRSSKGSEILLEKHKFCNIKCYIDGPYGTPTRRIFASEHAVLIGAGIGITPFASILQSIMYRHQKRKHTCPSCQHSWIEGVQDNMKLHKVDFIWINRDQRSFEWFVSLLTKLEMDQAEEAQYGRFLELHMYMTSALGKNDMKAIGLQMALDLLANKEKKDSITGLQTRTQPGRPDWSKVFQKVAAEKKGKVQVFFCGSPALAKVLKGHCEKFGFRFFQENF
SMILES,composite z-score [1],z-score [2],z-score [3],z-score [4],z-score [5],composite z-score [6],composite z-score [7],composite z-score (Torsin-1A (Homo sapiens) [8]),composite z-score (Torsin-1A (Homo sapiens) [9]),composite z-score [10],z-score [11],composite z-score [12],z-score [13],z-score [14],z-score [15],z-score [16],z-score [17],z-score [18],z-score [19],z-score [20]
CCOC(=O)CCN1C(=O)[C@H]2[C@H]3[C@H](O)[C@H](O)CC(=NOCC=C(C)CCC=C(C)C)[C@H]3CC[C@H]2C1=O,0.0888,-0.148 (inactive),1.18 (inactive),0.153 (inactive),0.462 (inactive),0.344,0.12,0.703,0.355,-0.423,1.04 (inactive),0.148,1.09 (inactive),0.887 (inactive),1.25 (inactive),0.378 (inactive),0.199,-4.23 (inactive),0.943 (inactive),0.546
CO[C@H]1COC(=O)CC=C[C@H](C)[C@H](OC)COC(=O)[C@@H](C)NC(=O)CC=C[C@@H]1C,-0.0492,-0.379 (inactive),-0.727 (inactive),0.276 (inactive),0.314 (inactive),-0.201,-0.179,2.9,1.82,2.06,-0.619 (inactive),-0.0939,-0.89 (inactive),-1.35 (inactive),-0.14 (inactive),-1.92 (inactive),-0.365,-0.677 (inactive),0.557 (inactive),0.197
CC(C)CON=C1C[C@@H](O)[C@@H](O)[C@@H]2[C@@H]3C(=O)N(Cc4ccccc4)C(=O)[C@@H]3CC[C@H]12,0.0659,-1.75 (inactive),-1.46 (inactive),-0.0223 (inactive),0.627 (inactive),-0.682,-0.212,0.0783,0.208,0.503,-1.41 (inactive),-0.249,1.12 (inactive),-1.19 (inactive),0.99 (inactive),-1.6 (inactive),0.0105,1.48 (inactive),0.209 (inactive),0.588
CC(=O)OC[C@H]1O[C@H](CCON=C(C)CCN2CCCc3nc(C)c(C)cc32)C=C[C@@H]1OC(C)=O,0.166,0.271 (inactive),-0.181 (inactive),0.322 (inactive),0.469 (inactive),0.426,0.0973,0.946,1.17,1,0.198 (inactive),0.0861,2.13 (inactive),1.25 (inactive),0.872 (inactive),0.489 (inactive),-1.17,0.152 (inactive),0.11 (inactive),0.207
O=C1[C@H]2[C@H]3[C@H](O)[C@H](O)CC(=NO[C@@H]4O[C@H](CO)[C@@H](O)[C@H](O)[C@H]4O)[C@H]3CC[C@H]2C(=O)N1C[C@@H]1CCCO1,0.16,0.297 (inactive),0.261 (inactive),-0.477 (inactive),-0.105 (inactive),0.253,-0.159,0.288,0.952,-0.167,0.819 (inactive),-0.0054,0.651 (inactive),0.544 (inactive),0.0197 (inactive),0.353 (inactive),-0.164,-2.4 (inactive),0.513 (inactive),0.488
CCN1C(=O)[C@H]2[C@H]3[C@H](O)[C@H](O)CC(=NOC[C@@H](O)COCc4ccco4)[C@H]3CC[C@H]2C1=O,-0.13,0.337 (inactive),-0.388 (inactive),-0.926 (inactive),-0.541 (inactive),-1.09,-0.241,3.04,2.87,1.97,0.537 (inactive),-0.22,-0.392 (inactive),-0.025 (inactive),-0.468 (inactive),0.108 (inactive),-0.18,-7.58 (inactive),0.0462 (inactive),0.262
C[C@H]1CC[C@H]2C(=O)OC(COc3ccc(C(C)(C)C)cc3)CN2[C@@H]1c1ccc(Br)cc1 (stereo not given in full),0.253,-0.259 (inactive),-1.12 (inactive),2.36 (inactive),-1.04 (inactive),0.468,-0.176,0.213,0.179,0.0438,0.786 (inactive),-0.103,1.39 (inactive),0.0974 (inactive),-1.24 (inactive),0.0011 (inactive),0.0307,0.426 (inactive),0.317 (inactive),0.671
O=C1C=C[C@@H](O)[C@@H]2[C@@H]3C(=O)N(c4cccc(Oc5ccccc5)c4)C(=O)[C@@H]3CC[C@@H]12,-0.136,-3.63 (inactive),-0.743 (inactive),1.43 (inactive),-0.358 (inactive),0.061,-0.128,0.96,-0.118,0.64,-1.65 (inactive),-0.103,0.641 (inactive),-0.158 (inactive),-0.441 (inactive),-1.07 (inactive),0.249,0.472 (inactive),-0.433 (inactive),0.283
COC(=O)[C@H](C)NC(=O)CCC1CC(OC(=O)NCc2ccc3c(c2)OCO3)CC2(CCCC(COC(=O)NCc3ccccc3)O2)O1 (stereo not given in full),0.298,-0.268 (inactive),-0.801 (inactive),-0.345 (inactive),-0.169 (inactive),0.115,-0.0136,0.283,0.177,1.38,1.07 (inactive),-0.0061,1.08 (inactive),0.0056 (inactive),0.049 (inactive),0.272 (inactive),0.307,0.154 (inactive),1.22 (inactive),0.654
